Inconclusive results are not listed. Values without a mark were called inactive. Calls of active or inactive are those of the source.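 How the source made its calls: active means viability at or below 27.92% in each of two runs, the all-compound median minus 4 SD; inconclusive means no clear call, values can overlap the other calls; inactive means the rest.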

The nature of the assay: growth suppression of PTEN-deleted HCT116, pilot screen, cell-based, HCT116 clonal line, CellTiter-Glo (AID 824).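 Further: 0% = 20 µM Hyamine control and 100% = vehicle cell control.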 To be noted: 60 h, at 10 µM, active compounds read low.
`COc1ccc(C(=O)NCc2nnc(SC)n2C2CCCCC2)cc1`: the viability is 96.4%.
For `Oc1ccc(Cl)cc1-c1cc(-c2ccccc2)n[nH]1` the value was 23.1% (active); for `O=C(CCCn1c(=O)c2sccc2n(Cc2cc(=O)n3ccccc3n2)c1=O)NCc1ccco1`, 99.3%.
Consider `COC(=O)c1cn(NC(=O)C2CCCO2)c(=O)c2ccccc12` (stereo unspecified), for which the viability is 98.8%.
For `CCN(CC)CCCNC(=O)c1cn(C)c2ccc(S(=O)(=O)N(C)C)cc2c1=O`, the viability is 98.5%.
`Cc1nnc(SCCn2c(N3CCC(Cc4ccccc4)CC3)nc3c2c(=O)[nH]c(=O)n3C)s1`: the viability was 75.7%.
As for `O=C(C(Cc1ccccc1)n1cccc1)N1CCCCCC1` (stereo unspecified), the viability is 88%.
Then `O=C(Cn1nc(Cc2ccncc2)c2ccccc2c1=O)N1CCN(C(=O)c2ccco2)CC1`, with 107%; and `COc1ccc(-c2nc(CS(=O)CC(=O)NCc3ccccn3)c(C)o2)cc1` (stereo unspecified), with 98.5%.
On to `CCn1c(SCC(=O)Nc2ccc(Cl)cc2)nnc1C1CC1`, for which the viability was 97.8%.
Take `CCOC(=O)CN(C(=O)c1ccccc1)c1ccccc1C`: the viability is 94.2%.
`COC(=O)Cc1cc(=O)[nH]c(Nc2nc3ccccc3o2)n1`: the viability is 97.9%.
With `COc1ccc(C2CC(c3cccc(C)c3)n3ncnc3N2)cc1` (stereo unspecified), the viability was 86.1%.
As for `CC1CCCCN1CCNC(=O)C1CCN(S(=O)(=O)c2cccc3cccnc23)CC1` (stereo unspecified), the viability is 97.9%.
Then `CCCCSc1nc(CCC)cc(=O)[nH]1`, with 104%.
Regarding `CC1(C)CC(=O)C2=C(C1)NC(=O)CC2c1ccc(N(CCC#N)CCC#N)cc1` (stereo unspecified), the viability is 100%.

The values are drawn from PubChem BioAssay.
